# Inconclusive results are not listed. Calls of active or inactive are those of the source. How the source made its calls: active means hit-call score of the fitted dose curve at least 0.9, where 1 is the maximum; inconclusive means response in the unintended direction; inactive means score below 0.9.
# How the values were obtained:
# [1] = molecular target: human Ephrin type-A Receptor 1 (EphA1), EPHA1 (gene 2041) (UniProt P21709); test: NVS_ENZ_hEphA1: NovaScreen (NVS) Enzymatic Assay for human Ephrin type-A Receptor 1 (EphA1) (AID 2283158);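 further: activity is signal loss versus DMSO meaning EphA1 kinase inhibition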
# human Ephrin type-A Receptor 1 (EphA1), EPHA1 (gene 2041), sequence (P21709 whole entry, looked up): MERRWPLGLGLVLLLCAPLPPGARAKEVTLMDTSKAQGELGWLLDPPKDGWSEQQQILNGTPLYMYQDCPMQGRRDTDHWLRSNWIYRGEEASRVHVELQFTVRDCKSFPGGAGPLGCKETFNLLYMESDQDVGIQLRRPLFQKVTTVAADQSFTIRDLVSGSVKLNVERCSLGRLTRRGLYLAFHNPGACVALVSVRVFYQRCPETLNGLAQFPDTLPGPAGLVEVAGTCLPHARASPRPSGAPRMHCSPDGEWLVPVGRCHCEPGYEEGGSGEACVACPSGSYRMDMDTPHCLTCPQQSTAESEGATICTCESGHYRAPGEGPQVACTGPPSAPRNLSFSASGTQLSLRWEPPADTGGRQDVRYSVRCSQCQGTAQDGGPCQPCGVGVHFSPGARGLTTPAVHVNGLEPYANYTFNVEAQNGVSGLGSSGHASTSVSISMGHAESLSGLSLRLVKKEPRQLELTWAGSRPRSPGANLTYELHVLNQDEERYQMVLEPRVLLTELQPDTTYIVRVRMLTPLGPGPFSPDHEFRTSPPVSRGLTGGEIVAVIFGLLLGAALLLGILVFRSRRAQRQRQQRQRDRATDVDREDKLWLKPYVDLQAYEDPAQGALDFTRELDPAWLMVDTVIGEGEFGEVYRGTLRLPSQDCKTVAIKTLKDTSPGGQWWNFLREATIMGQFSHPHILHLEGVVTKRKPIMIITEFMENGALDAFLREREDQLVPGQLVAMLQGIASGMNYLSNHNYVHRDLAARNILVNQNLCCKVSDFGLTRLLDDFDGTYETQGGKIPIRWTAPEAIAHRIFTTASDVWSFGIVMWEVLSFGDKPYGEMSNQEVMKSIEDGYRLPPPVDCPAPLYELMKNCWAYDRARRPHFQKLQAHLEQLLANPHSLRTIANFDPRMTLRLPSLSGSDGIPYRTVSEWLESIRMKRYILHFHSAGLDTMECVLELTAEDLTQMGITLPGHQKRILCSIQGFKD
# Summary of the method: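 Recombinant kinase, fluorescent substrate, mobility-shift separation, fluorescence read at 1 h. Single-point duplicates at 25 uM; hits (e.g., ≥30% inhibition) run singleton concentration-response, max 50 uM. DMSO = negative control/baseline.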
# [2] = molecular target: human Matrix Metalloproteinase-9 (MMP9), MMP9 (gene 4318) (UniProt P14780); test: NVS_ENZ_hMMP9: NovaScreen (NVS) Enzymatic Assay for human Matrix Metalloproteinase-9 (MMP9) (AID 2283190);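 further: cell-free recombinant MMP9 protease activity read by fluorescent substrate signal; active means inhibition seen as loss of fluorescence signal versus DMSO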
# human Matrix Metalloproteinase-9 (MMP9), MMP9 (gene 4318), sequence (P14780 whole entry, looked up): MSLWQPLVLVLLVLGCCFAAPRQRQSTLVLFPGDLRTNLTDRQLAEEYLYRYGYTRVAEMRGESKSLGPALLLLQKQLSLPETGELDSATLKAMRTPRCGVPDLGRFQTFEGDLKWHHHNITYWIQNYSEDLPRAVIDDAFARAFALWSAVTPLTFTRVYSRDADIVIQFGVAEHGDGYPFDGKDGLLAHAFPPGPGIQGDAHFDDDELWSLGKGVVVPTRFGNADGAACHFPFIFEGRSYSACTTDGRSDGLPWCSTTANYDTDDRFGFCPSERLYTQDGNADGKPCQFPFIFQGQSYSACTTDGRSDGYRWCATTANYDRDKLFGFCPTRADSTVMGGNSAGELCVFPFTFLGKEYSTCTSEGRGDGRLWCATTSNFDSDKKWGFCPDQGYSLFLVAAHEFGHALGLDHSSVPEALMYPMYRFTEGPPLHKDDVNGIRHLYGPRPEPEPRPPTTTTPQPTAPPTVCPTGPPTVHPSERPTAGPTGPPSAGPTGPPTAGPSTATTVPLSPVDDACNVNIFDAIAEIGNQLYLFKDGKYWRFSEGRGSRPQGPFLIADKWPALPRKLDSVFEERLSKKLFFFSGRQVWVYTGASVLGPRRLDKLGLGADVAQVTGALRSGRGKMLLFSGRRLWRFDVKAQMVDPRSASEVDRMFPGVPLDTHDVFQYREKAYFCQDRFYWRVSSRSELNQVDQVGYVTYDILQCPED
# Summary of the method: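 Cell-free fluorescence-intensity enzyme activity assay using extracted protein, read 1 h after dosing. Loss of signal versus DMSO baseline indicates inhibition; primary screen in duplicate at 25 uM, actives followed up in concentration series.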
# [3] = molecular target: human Phosphodiesterase 10 (PDE10), PDE10A (gene 10846) (UniProt Q9Y233); test: NVS_ENZ_hPDE10: NovaScreen (NVS) Enzymatic Assay for human Phosphodiesterase 10 (PDE10) (AID 2283195)
# human Phosphodiesterase 10 (PDE10), PDE10A (gene 10846), sequence (Q9Y233 whole entry, looked up): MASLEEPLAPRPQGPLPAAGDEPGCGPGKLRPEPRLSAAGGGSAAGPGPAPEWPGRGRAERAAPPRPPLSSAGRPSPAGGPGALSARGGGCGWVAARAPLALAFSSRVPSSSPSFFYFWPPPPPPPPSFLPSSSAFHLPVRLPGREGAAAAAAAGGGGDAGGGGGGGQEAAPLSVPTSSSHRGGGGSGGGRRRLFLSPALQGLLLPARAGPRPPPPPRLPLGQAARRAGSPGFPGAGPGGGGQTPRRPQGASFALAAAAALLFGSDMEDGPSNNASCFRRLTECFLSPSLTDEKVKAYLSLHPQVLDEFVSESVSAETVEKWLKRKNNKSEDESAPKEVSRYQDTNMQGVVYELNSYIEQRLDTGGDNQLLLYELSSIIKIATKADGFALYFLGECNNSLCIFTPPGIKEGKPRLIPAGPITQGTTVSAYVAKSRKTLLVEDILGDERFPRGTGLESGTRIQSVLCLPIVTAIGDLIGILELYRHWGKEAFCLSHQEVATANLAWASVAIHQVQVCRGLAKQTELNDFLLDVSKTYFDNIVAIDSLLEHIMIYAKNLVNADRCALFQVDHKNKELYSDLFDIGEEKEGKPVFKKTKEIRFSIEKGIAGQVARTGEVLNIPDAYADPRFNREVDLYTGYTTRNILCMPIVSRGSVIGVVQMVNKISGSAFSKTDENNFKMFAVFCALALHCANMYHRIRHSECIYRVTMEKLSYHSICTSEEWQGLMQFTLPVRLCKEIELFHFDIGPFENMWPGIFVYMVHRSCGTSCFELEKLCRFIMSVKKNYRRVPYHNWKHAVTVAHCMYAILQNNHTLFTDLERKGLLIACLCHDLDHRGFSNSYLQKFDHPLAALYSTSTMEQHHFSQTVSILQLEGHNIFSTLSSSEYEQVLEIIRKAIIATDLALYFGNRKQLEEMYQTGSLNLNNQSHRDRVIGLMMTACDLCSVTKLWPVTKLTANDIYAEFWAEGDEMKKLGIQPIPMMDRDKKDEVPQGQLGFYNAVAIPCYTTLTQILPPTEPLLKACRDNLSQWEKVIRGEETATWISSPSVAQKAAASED
# Summary of the method: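 Fluorescence readout after mobility-shift separation of substrate and product, 1 h reaction with recombinant human enzyme. Single-concentration duplicates at 25 uM, then concentration-response up to 50 uM for chemicals reaching threshold; DMSO baseline.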
# [4] = molecular target: human Phosphoinositide 3-kinase alpha (PI3Ka), PIK3CA (gene 5290) (UniProt P42336); test: NVS_ENZ_hPI3Ka: NovaScreen (NVS) Enzymatic Assay for human Phosphoinositide 3-kinase alpha (PI3Ka) (AID 2283196)
# human Phosphoinositide 3-kinase alpha (PI3Ka), PIK3CA (gene 5290), sequence (P42336 whole entry, looked up): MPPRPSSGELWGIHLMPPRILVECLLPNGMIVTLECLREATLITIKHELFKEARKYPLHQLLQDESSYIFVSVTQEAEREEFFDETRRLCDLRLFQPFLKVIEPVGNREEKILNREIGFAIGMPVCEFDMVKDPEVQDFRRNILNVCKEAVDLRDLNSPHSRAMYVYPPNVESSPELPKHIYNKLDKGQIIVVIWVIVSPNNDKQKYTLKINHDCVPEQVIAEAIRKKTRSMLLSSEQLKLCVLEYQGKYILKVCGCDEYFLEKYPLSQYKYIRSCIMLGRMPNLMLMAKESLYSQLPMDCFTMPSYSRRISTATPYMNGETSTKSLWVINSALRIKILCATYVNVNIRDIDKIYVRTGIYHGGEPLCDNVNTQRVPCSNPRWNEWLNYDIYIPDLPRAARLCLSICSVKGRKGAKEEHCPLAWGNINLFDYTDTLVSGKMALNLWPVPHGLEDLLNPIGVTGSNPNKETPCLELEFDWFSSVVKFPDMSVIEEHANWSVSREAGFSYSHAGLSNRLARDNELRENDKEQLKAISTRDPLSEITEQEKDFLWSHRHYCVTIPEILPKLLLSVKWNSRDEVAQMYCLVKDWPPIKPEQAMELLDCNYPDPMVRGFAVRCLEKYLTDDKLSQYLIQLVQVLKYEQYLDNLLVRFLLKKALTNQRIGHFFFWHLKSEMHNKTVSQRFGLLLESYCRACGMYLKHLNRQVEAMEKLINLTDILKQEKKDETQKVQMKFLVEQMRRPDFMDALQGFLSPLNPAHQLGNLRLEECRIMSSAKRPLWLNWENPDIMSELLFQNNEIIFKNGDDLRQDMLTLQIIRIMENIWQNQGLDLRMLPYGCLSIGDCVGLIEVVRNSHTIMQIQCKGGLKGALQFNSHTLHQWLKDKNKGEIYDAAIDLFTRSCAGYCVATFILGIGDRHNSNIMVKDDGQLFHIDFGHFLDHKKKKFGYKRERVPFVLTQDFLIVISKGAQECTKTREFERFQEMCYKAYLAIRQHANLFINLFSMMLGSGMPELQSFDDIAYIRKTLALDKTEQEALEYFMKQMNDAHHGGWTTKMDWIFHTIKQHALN
# Summary of the method: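 Enzyme activity as fluorescence after mobility-shift separation of substrate and product, 1 h reaction, recombinant human PI3Kα; concentration-response to 50 uM max for chemicals passing a 25 uM duplicate screen.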
# [5] = molecular target: human Dual Specificity Protein Phosphatase 3 (DUSP3), DUSP3 (gene 1845) (UniProt P51452); test: NVS_ENZ_hDUSP3: NovaScreen (NVS) Enzymatic Assay for human Dual Specificity Protein Phosphatase 3 (DUSP3) (AID 2283152);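 further: phosphatase activity of recombinant human DUSP3 on a fluorogenic substrate without cells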
# human Dual Specificity Protein Phosphatase 3 (DUSP3), DUSP3 (gene 1845), sequence (P51452 whole entry, looked up): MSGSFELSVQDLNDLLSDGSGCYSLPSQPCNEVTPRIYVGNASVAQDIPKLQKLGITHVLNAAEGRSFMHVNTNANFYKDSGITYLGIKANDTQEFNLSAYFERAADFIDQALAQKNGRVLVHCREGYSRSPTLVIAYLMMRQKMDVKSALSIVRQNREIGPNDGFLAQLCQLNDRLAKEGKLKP
# Summary of the method: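 Cell-free fluorescence-intensity enzyme activity assay with recombinant protein and substrate; loss of signal fitted relative to DMSO baseline. Primary screen in duplicate at 25 uM, actives then run in concentration series; measured 0 h after dosing.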
# [6] = molecular target: human Caspase 5 (CASP5), CASP5 (gene 838) (UniProt P51878); test: NVS_ENZ_hCASP5: NovaScreen (NVS) Enzymatic Assay for human Caspase 5 (CASP5) (AID 2283137)
# human Caspase 5 (CASP5), CASP5 (gene 838), sequence (P51878 whole entry, looked up): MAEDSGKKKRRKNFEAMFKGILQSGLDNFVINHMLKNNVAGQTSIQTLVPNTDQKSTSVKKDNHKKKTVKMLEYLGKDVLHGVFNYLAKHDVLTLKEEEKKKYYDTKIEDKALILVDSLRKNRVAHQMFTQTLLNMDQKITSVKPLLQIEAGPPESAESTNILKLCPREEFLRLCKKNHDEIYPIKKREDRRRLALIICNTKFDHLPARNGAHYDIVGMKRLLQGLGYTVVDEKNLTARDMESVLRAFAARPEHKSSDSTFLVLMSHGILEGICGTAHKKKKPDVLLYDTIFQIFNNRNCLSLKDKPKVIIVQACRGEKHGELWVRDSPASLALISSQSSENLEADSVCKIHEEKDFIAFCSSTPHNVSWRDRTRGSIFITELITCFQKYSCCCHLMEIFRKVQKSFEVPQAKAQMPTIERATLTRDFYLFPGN
# Summary of the method: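 Loss of fluorescent signal versus DMSO scored for E. coli-derived human CASP5 cleaving a fluorescent substrate, 2 h post-dosing; compounds first tested at 25 uM in duplicate, hits rerun in concentration series with 50 uM top concentration.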
# [7] = molecular target: Cytochrome P450 2C19 (Homo sapiens) (UniProt P33261); test: NVS_ADME_hCYP2C19: NovaScreen (NVS) CYP450-related Enzyme Activity (ADME) Assay for human CYP2C19 (AID 2283113);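 further: potency for inhibition seen as loss of fluorescent signal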
# Summary of the method: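 Recombinant insect-cell-expressed enzyme, fluorescent substrate, 1 h after chemical addition, fluorescence intensity. Baseline = acetonitrile vehicle; activity scored as signal loss. Primary HTS single concentration 10 uM, duplicate; actives retested in concentration series.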
# [8] = molecular target: human Beta-secretase (BACE), BACE1 (gene 23621) (UniProt P56817); test: NVS_ENZ_hBACE: NovaScreen (NVS) Enzymatic Assay for human Beta-secretase (BACE) (AID 2283140);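 further: hits are inhibitors that reduce fluorescent substrate signal versus DMSO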
# human Beta-secretase (BACE), BACE1 (gene 23621), sequence (P56817 whole entry, looked up): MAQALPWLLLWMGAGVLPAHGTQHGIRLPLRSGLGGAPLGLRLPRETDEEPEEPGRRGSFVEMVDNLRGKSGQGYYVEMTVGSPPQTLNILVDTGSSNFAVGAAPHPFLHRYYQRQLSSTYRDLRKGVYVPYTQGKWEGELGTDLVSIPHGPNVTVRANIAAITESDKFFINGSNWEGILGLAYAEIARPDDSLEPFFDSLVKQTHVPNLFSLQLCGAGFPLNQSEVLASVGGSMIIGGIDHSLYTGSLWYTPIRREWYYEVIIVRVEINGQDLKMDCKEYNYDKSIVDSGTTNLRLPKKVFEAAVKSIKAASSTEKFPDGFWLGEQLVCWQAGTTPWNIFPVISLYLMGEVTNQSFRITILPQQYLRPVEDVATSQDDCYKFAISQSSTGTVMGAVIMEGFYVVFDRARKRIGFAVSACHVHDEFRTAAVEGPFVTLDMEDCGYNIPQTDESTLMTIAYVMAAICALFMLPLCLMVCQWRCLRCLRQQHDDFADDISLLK
# Summary of the method: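 Enzyme from SF9 cells was incubated 1 hour with compound and fluorogenic substrate, activity read by fluorescence. Single-concentration duplicates at 25 uM preceded concentration-response follow-up; fitting relative to DMSO baseline.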
# [9] = molecular target: human Esterase Plasma (ES), BCHE (gene 590) (UniProt P06276); test: NVS_ENZ_hES: NovaScreen (NVS) Enzymatic Assay for human Esterase Plasma (ES) (AID 2283157)
# Summary of the method: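 Primary single-concentration screen at 25 uM in duplicate, then concentration-response to a 50 uM top dose. Human plasma esterase activity detected colorimetrically after 0.25 h incubation, with DMSO as baseline.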
smiles,measurement,setting,value
CCO[Si](CCCS)(OCC)OCC,outcome,[1],inactive
same,AC50,[2],1.65 µM (active)
same,AC50,[3],32.1 µM (active)
same,outcome,[4],inactive
S=C(S)NCCNC(=S)S,AC50,[5],0.161 µM (active)
Nc1cc(N)cc(C(=O)O)c1,AC50,[6],19900 nM (active)
CC(C)Oc1ccccc1O,outcome,[1],inactive
Nc1ccc(F)c([N+](=O)[O-])c1,AC50,[7],66.2 nM (active)
CC(C)[C@H]1CC[C@@H](C)CC1=O,outcome,[1],inactive
O=P(c1ccccc1)(c1ccccc1)c1ccccc1,AC50,[7],12.1 nM (active)
N#Cc1ccccc1,outcome,[8],inactive
same,outcome,[4],inactive
CC(CCO)CCCC(C)(C)O (stereo not given),outcome,[1],inactive
O=C1OC2(c3cc(Br)c(O)c(Br)c3Oc3c2cc(Br)c(O)c3Br)c2c(Cl)c(Cl)c(Cl)c(Cl)c21,AC50,[7],196 nM (active)
same,AC50,[6],552 nM (active)
same,AC50,[5],6.67 µM (active)
same,outcome,[9],inactive
same,AC50,[4],1.86 µM (active)
CC1COc2ccccc2N1C(=O)C(Cl)Cl (stereo not given),outcome,[1],inactive
COC(=O)c1ccc(C)cc1,outcome,[8],inactive
same,outcome,[4],inactive
CCCCO,outcome,[1],inactive
CC(C)[C@@H]1CC[C@@H](C)CC1=O,outcome,[1],inactive
O=C=NC1CCC(CC2CCC(N=C=O)CC2)CC1 (stereo not given),AC50,[8],8.32 µM (active)
same,AC50,[2],2.17 µM (active)
same,outcome,[3],inactive
same,outcome,[4],inactive
CCCCC/C=C/C=C/C=O,AC50,[6],627 nM (active)
same,AC50,[8],25 µM (active)
same,AC50,[5],9.31 µM (active)
same,outcome,[1],inactive
same,AC50,[2],25 µM (active)
same,outcome,[3],inactive
same,outcome,[4],inactive
CC(=O)O[C@]1(C(C)=O)CC[C@H]2[C@@H]3C[C@H](C)C4=CC(=O)CC[C@]4(C)[C@H]3CC[C@@]21C,AC50,[7],2500 nM (active)
same,outcome,[2],inactive
CCn1c2ccccc2c2cc(N)ccc21,AC50,[7],2030 nM (active)
same,AC50,[9],27.1 µM (active)
same,AC50,[1],19.3 µM (active)
same,AC50,[4],9.32 µM (active)
